Screens deposited in PubChem by National Center for Advancing Translational Sciences (NCATS).
Hits are enriched below; roughly 12% of the tested compounds scored in any of these assays.
BAZ2B block: qHTS Assay for Inhibitors of BAZ2B; AlphaScreen BAZ2B-H3K14Ac peptide displacement; 360,000 tested, 4.4% active; Bromodomain adjacent to zinc finger domain protein 2B (Homo sapiens), Q9UIF8; Potency, µM (titrated, usually from 114 µM), hits mostly inhibitors; further: nearly all actives have a fitted effect of over 60% in size
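Complex of BAZ2B and biotin-H3K14Ac (50 nM apiece) forms over 30 min at RT, then faces library compounds up to 110 uM for another 30 min; AlphaScreen beads added, 20 min dark incubation, luminescence read.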
HP1b binding inh: HTS for Inhibitors of HP1-beta Chromodomain Interactions with Methylated Histone Tails; Chromobox protein homolog 1 (Homo sapiens), P83916; AlphaScreen HP1-beta / biotin-H3K9me3 peptide binding; Potency, µM (highest dose often 114 µM), actives largely listed as inhibitors; 390,000 tested, 0.56% active; further: nearly all actives have a fitted effect of over 70% in size
Target sequence (P83916 whole entry, looked up): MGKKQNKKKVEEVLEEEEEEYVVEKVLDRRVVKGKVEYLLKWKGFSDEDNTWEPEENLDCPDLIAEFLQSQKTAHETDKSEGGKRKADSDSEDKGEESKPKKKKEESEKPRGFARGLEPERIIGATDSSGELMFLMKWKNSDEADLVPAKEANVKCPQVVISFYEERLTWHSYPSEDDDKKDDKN
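Compound inhibition of the preformed complex between 50 nM HP1-beta and 50 nM biotinylated H3K9me3 peptide was read by AlphaScreen. Buffer was PBS pH 7.4 with 0.01% Tween-20. Incubations ran 30 min at room temperature, with 10 ug/mL donor/acceptor beads.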
Sfp inh: qHTS Assay for Inhibitors of Bacillus subtilis Sfp phosphopantetheinyl transferase (PPTase); AID 1490, 2009; 4'-phosphopantetheinyl transferase ffp (Bacillus subtilis), Q9F4F7; Potency, µM, most hits filed as inhibitors; Biochemical Sfp PPTase activity, qHTS; 310,000 tested, 3.5% active;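 further: the enzyme is Sfp with the accession as filed and its product quenches rhodamine fluorescence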
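Fluorescence-quenching assay with 15 nM Sfp, 5 uM rhodamine-CoA and 12.5 uM BHQ-2-labelled ybbR peptide in pH 7.6 Hepes/MgCl2 buffer. Enzyme was pre-incubated with compound for 15 min at room temperature. Rate was taken from the 30-min fluorescence change (525/598 nm).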
G9a inh: qHTS Assay for Inhibitors of Histone Lysine Methyltransferase G9a; G9a H3K9 monomethylation, AlphaScreen, 2 h; Potency, µM (top dose mostly 102 µM), actives largely listed as inhibitors; 350,000 tested, 8.8% active; AID 504332, 2011; further: nearly all actives have a fitted effect of over 75% in size
Target sequence (Q96KQ7 913-1193 limits assumed): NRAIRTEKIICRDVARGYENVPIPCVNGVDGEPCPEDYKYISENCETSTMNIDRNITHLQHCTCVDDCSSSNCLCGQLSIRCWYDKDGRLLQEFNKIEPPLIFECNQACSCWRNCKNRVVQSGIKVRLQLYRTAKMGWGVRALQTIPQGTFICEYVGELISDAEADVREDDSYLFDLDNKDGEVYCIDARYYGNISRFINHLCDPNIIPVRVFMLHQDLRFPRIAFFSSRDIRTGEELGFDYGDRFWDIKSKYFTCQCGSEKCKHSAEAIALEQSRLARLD
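Using a bead-based AlphaScreen, monomethylated H3K9 product from 2 h room-temperature reactions (G9a 20 nM, peptide 500 nM, SAM 20 uM) was detected with 0.5 ug/mL rabbit anti-H3K9me1 antibody.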
L3MBTL1 block: qHTS Assay for the Inhibitors of L3MBTL1; 230,000 tested, 0.66% active; AlphaScreen L3MBTL1–H3K9me1 peptide binding; AID 485360, 2010; Potency, µM (series often up to 57.1 µM), hits mostly inhibitors; further: nearly all actives have a fitted effect of over 60% in size
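L3MBTL1 (50 nM) pre-complexed 30 min with biotinylated H3(1-15)K9me1 peptide (75 nM), then compounds added for 30 min at room temperature; AlphaScreen streptavidin donor/nickel chelate acceptor beads (10 ug/mL final) read after 30 min dark incubation.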
JMJD2A Tudor inh: qHTS Assay for Inhibitors of JMJD2A-Tudor Domain | AlphaScreen JMJD2A-Tudor / H3K4me3 peptide binding | 390,000 tested, 4.4% active | Potency, µM (doses to about 114 µM), hits mostly inhibitors | Lysine-specific demethylase 4A (Homo sapiens), O75164; further: nearly all actives have a fitted effect of over 50% in size
Each line names hits and unclear results; the compound was inactive in the other large screens. The call rests on the fitted dose curve; in most records, active means well fitted curve in the direction sought with a large enough effect; inconclusive means small, poorly fitted or top-dose-only effect, or another doubt; inactive means no such curve, though single readings can be large; an effect the other way counts as inactive or inconclusive.

c1ccc(Cc2nnc3sc(C4COc5ccccc5O4)nn23)cc1 (configuration not stated)	Sfp inh inconclusive, G9a inh 10µM
NC(=O)SCC(=O)Nc1ccccc1C(=O)O	Sfp inh 18µM, G9a inh 50µM
CCOc1ccccc1NC(=O)Cn1c(=O)oc2cc(Cl)ccc21	none (no result: L3MBTL1 block)
CCOc1ccc(C(=O)N2CCC(c3noc(-c4ccc(S(=O)(=O)N5CCCC5)cc4)n3)CC2)cc1	none (no result: Sfp inh, L3MBTL1 block)
C=CCOc1ccc(CNc2ccc(NC(=O)CC(C)C)cc2)cc1OC	BAZ2B block 50.1µM, G9a inh 70.8µM, JMJD2A Tudor inh inconclusive
CCC(=O)N/N=C/c1ccc(-c2ccc(Cl)cc2)o1	L3MBTL1 block inconclusive
Cc1cccc(C(=O)NCc2nnc(SCC(=O)Nc3ccccc3F)n2-c2ccccc2)c1	none (no result: Sfp inh, L3MBTL1 block)
Cc1ccc(OC(=O)CCS(=O)(=O)c2ccc(C)cc2)cc1	none (no result: G9a inh, L3MBTL1 block)
Cc1ccc(Nc2nc(N/N=C/c3c[nH]c4ccccc34)nc(N3CCOCC3)n2)cc1	BAZ2B block 45µM, G9a inh inconclusive, JMJD2A Tudor inh 45µM
COc1cccc(NC(=O)C(=O)NCCCn2ccnc2)c1	BAZ2B block 79µM
Cc1ccccc1NC(=O)CCn1nc(-c2ccc(Cl)cc2)c2ccccc2c1=O	BAZ2B block inconclusive, G9a inh inconclusive (no result: Sfp inh, L3MBTL1 block)
C/C(=N/NC(=O)CNc1ccc(C)cc1)c1ccc(Cl)cc1	BAZ2B block inconclusive, G9a inh 45µM, JMJD2A Tudor inh inconclusive
CCc1ccc(S(=O)(=O)NCc2cccnc2)cc1	none (no result: G9a inh, L3MBTL1 block)
Cc1[nH]c2ccccc2c1C(=O)COC(=O)Cn1cnc2ccccc21	G9a inh inconclusive
Cc1ccc2[nH]c3c(c2c1)CN(C(=O)CN1CCN(c2ccccn2)CC1)CC3	BAZ2B block 50µM, G9a inh 20µM
COc1ccc(Cl)cc1Nc1nc2ccc(C)cc2n2cnnc12	none (no result: L3MBTL1 block)
CCOC(=O)c1sc(NC(=S)NC(=O)c2ccccc2)c(C(=O)OCC)c1C	none
CN(C)CC(CCCCC(CN(C)C)C(=O)c1ccccc1)C(=O)c1ccccc1 (configuration not stated)	G9a inh 50.1µM
CCC(C)n1c(NC(=O)c2ccccc2)c(C#N)c2nc3ccccc3nc21 (configuration not stated)	L3MBTL1 block 6.31µM
CN(C)c1ccc(NC(=S)c2ccccn2)cc1	BAZ2B block 2.8µM, HP1b binding inh 13µM, Sfp inh 45µM, G9a inh 8.9µM, L3MBTL1 block 32µM, JMJD2A Tudor inh 11µM
COc1cc2[nH]c(=O)n(CCCC(=O)N3CC=C(c4ccccc4)CC3)c(=O)c2cc1OC	G9a inh inconclusive (no result: L3MBTL1 block)
O=C(NCC1COc2ccccc2O1)c1ccc(Cl)c(S(=O)(=O)N2CCCC2)c1 (configuration not stated)	none (no result: Sfp inh)
Nc1nonc1-n1nnc(C(=O)N/N=C/c2cccc(O)c2)c1CN1CCCC1	G9a inh 45µM (no result: L3MBTL1 block)
COc1ccc(NC2CCCN(C(=O)c3cccc(N4CCNC4=O)c3)C2)cc1 (configuration not stated)	G9a inh 40µM (no result: L3MBTL1 block)
COc1cccc(/C=C2\SC(=S)N(C(C(=O)O)c3ccccc3)C2=O)c1OC (configuration not stated)	BAZ2B block inconclusive, HP1b binding inh inconclusive, Sfp inh 79.4µM, G9a inh inconclusive, JMJD2A Tudor inh inconclusive
CCN1CCN(Cc2ccc(NC(=O)c3cc(NC(=O)c4cncc(-c5cccs5)c4)cc(OC)c3)cc2C(F)(F)F)CC1	BAZ2B block 35µM, HP1b binding inh inconclusive, Sfp inh inconclusive, G9a inh 50µM, L3MBTL1 block inconclusive, JMJD2A Tudor inh 45µM
COC(=O)c1cc2sccc2n1CC(=O)N(C)c1ccccc1	none
CC1CCCCN1C(=O)c1ccc(NC(=O)c2ccccc2Cl)cc1 (configuration not stated)	none
Cc1ccccc1C(=O)Nc1c(C)nc2ccccn2c1=O	none (no result: Sfp inh, L3MBTL1 block)
C#CCOCCOCCOCCNc1nc(N2CCOCC2)nc(N2CCN(C(=O)[C@H]([C@@H](C)CC)n3cc([C@@H](N)CO)nn3)CC2)n1	HP1b binding inh inconclusive, G9a inh inconclusive
